# Where two headings read alike, the source gives them in different places.
# What was measured:
# [1] = test system: AAK1; set-up: species or system human, MV4-11 + K-562 + COLO205 + SK-N-BE2 + OVCAR-8; conditions: read-out: apparent Kd, compound concentrations: 100 nM and 1000 nM (sheet 'Samples'), n = 1
# [2] = test system: BMP2K; set-up: species or system human, MV4-11 + K-562 + COLO205 + SK-N-BE2 + OVCAR-8; conditions: read-out: apparent Kd, compound concentrations: 100 nM and 1000 nM (sheet 'Samples'), n = 1
# [3] = test system: CDKL5; set-up: species or system human, MV4-11 + K-562 + COLO205 + SK-N-BE2 + OVCAR-8; conditions: read-out: apparent Kd, compound concentrations: 100 nM and 1000 nM (sheet 'Samples'), n = 1
# [4] = test system: CSNK2A1;CSNK2A3; set-up: species or system human, MV4-11 + K-562 + COLO205 + SK-N-BE2 + OVCAR-8; conditions: read-out: apparent Kd, compound concentrations: 100 nM and 1000 nM (sheet 'Samples'), n = 1
# [5] = test system: CSNK2A2; set-up: species or system human, MV4-11 + K-562 + COLO205 + SK-N-BE2 + OVCAR-8; conditions: read-out: apparent Kd, compound concentrations: 100 nM and 1000 nM (sheet 'Samples'), n = 1
# [6] = biological target: Q6ZSR9 (human, UniProt Q6ZSR9); set-up: species or system MV4-11 + K-562 + COLO205 + SK-N-BE2 + OVCAR-8; conditions: read-out: apparent Kd, compound concentrations: 100 nM and 1000 nM (sheet 'Samples'), n = 1
# [7] = test system: FLT4; set-up: species or system human, MV4-11 + K-562 + COLO205 + SK-N-BE2 + OVCAR-8; conditions: read-out: apparent Kd; compound concentrations: 100 nM and 1000 nM (sheet 'Samples'), CATDS: 8.0295198966638101E-2; n = 1
# [8] = test system: GAK; set-up: species or system human, MV4-11 + K-562 + COLO205 + SK-N-BE2 + OVCAR-8; conditions: read-out: apparent Kd, compound concentrations: 100 nM and 1000 nM (sheet 'Samples'), n = 1
# [9] = test system: MYLK3; set-up: species or system human, MV4-11 + K-562 + COLO205 + SK-N-BE2 + OVCAR-8; conditions: read-out: apparent Kd, compound concentrations: 100 nM and 1000 nM (sheet 'Samples'), n = 1
# [10] = test system: CLK4; set-up: species or system human, MV4-11 + K-562 + COLO205 + SK-N-BE2 + OVCAR-8; conditions: read-out: apparent Kd, compound concentrations: 100 nM and 1000 nM (sheet 'Samples'), n = 1
# [11] = test system: DYRK1A; set-up: species or system human, MV4-11 + K-562 + COLO205 + SK-N-BE2 + OVCAR-8; conditions: read-out: apparent Kd; compound concentrations: 100 nM and 1000 nM (sheet 'Samples'), CATDS: 1.8409243102770301E-2; n = 1
# [12] = test system: GSK3B; set-up: species or system human, MV4-11 + K-562 + COLO205 + SK-N-BE2 + OVCAR-8; conditions: read-out: apparent Kd, compound concentrations: 100 nM and 1000 nM (sheet 'Samples'), n = 1
# [13] = test system: FLT3; set-up: species or system human, MV4-11 + K-562 + COLO205 + SK-N-BE2 + OVCAR-8; conditions: read-out: apparent Kd, compound concentrations: 100 nM and 1000 nM (sheet 'Samples'), n = 1
# [14] = test system: GSK3A; set-up: species or system human, MV4-11 + K-562 + COLO205 + SK-N-BE2 + OVCAR-8; conditions: read-out: apparent Kd, compound concentrations: 100 nM and 1000 nM (sheet 'Samples'), n = 1
# [15] = test system: MELK; set-up: species or system human, MV4-11 + K-562 + COLO205 + SK-N-BE2 + OVCAR-8; conditions: read-out: apparent Kd; compound concentrations: 100 nM and 1000 nM (sheet 'Samples'), CATDS: 2.5364281194585201E-2; n = 1
# [16] = test system: NUAK1; set-up: species or system human, MV4-11 + K-562 + COLO205 + SK-N-BE2 + OVCAR-8; conditions: read-out: apparent Kd, compound concentrations: 100 nM and 1000 nM (sheet 'Samples'), n = 1
# [17] = test system: PAK4; set-up: species or system human, MV4-11 + K-562 + COLO205 + SK-N-BE2 + OVCAR-8; conditions: read-out: apparent Kd; compound concentrations: 100 nM and 1000 nM (sheet 'Samples'), CATDS: 2.6532527955357901E-2; n = 1
# [18] = test system: RET; set-up: species or system human, MV4-11 + K-562 + COLO205 + SK-N-BE2 + OVCAR-8; conditions: read-out: apparent Kd; compound concentrations: 100 nM and 1000 nM (sheet 'Samples'), CATDS: 3.2863733799292097E-2; n = 1
# [19] = test system: CLK1; set-up: species or system human, MV4-11 + K-562 + COLO205 + SK-N-BE2 + OVCAR-8; conditions: read-out: apparent Kd; compound concentrations: 100 nM and 1000 nM (sheet 'Samples'), CATDS: 3.5256752059163503E-2; n = 1
# [20] = test system: PRKD2; set-up: species or system human, MV4-11 + K-562 + COLO205 + SK-N-BE2 + OVCAR-8; conditions: read-out: apparent Kd; compound concentrations: 100 nM and 1000 nM (sheet 'Samples'), CATDS: 2.8859084082920799E-2; n = 1
# Sequence of Q6ZSR9 (Q6ZSR9 whole entry, looked up): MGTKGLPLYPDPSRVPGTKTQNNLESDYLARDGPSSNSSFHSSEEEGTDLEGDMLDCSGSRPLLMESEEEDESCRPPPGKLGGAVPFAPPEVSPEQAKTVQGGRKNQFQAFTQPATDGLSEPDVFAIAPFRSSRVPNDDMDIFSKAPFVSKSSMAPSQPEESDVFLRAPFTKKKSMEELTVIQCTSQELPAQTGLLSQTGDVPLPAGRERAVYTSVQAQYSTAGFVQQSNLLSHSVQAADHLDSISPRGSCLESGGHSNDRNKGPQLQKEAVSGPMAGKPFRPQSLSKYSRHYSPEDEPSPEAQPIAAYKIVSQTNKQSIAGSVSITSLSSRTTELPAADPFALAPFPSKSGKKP
smiles,measurement,setting,value
NS(=O)(=O)c1ccc(N/N=C2\C(=O)Nc3ccc4ncccc4c32)cc1 [GW305178X],potency estimated from few doses,[1]; CATDS: 4.5052292202984998E-2,1340 nM
same,potency estimated from few doses,[2]; CATDS: 4.3500032535549099E-2,1510 nM
same,potency estimated from few doses,[3]; CATDS: 5.21381649539812E-2,867 nM
same,potency estimated from few doses,[4]; CATDS: 3.8490357435000497E-2,2360 nM
same,potency estimated from few doses,[5]; CATDS: 4.2211322900730999E-2,1670 nM
same,potency estimated from few doses,[6]; CATDS: 4.4355829104281E-2,1410 nM
COc1cc2ncn(-c3cc(OCc4ccccc4S(C)(=O)=O)c(C#N)s3)c2cc1OC [GSK319347A],potency estimated from few doses,[1]; CATDS: 0.12685242970353799,621 nM
same,potency estimated from few doses,[2]; CATDS: 0.286498522791794,177 nM
same,potency estimated from few doses,[7],1720 nM
same,potency estimated from few doses,[8]; CATDS: 8.54645100662135E-2,1450 nM
same,potency estimated from few doses,[9]; CATDS: 9.2768404511317695E-2,1190 nM
same,potency estimated from few doses,[6]; CATDS: 0.124049531101547,647 nM
Cl.Cl.NCC(NC(=O)c1cc(-c2ccnc3[nH]ccc23)cs1)c1ccccc1.NCC(NC(=O)c1cc(-c2ccnc3[nH]ccc23)cs1)c1ccccc1 (centres unmarked) [GSK1229959A],potency estimated from few doses,[1]; CATDS: 3.6384638335370603E-2,79.6 nM
same,potency estimated from few doses,[2]; CATDS: 3.4118166315235399E-2,97.1 nM
same,potency estimated from few doses,[3]; CATDS: 5.0422739373742101E-2,33.2 nM
same,potency estimated from few doses,[10]; CATDS: 1.8316449367944E-2,1240 nM
same,potency estimated from few doses,[11],1200 nM
same,potency estimated from few doses,[8]; CATDS: 3.7046569699604799E-2,75.5 nM
same,potency estimated from few doses,[12]; CATDS: 1.8491508517635601E-2,1170 nM
same,potency estimated from few doses,[9]; CATDS: 2.3428006567825201E-2,382 nM
same,potency estimated from few doses,[6]; CATDS: 3.4885156977357598E-2,90.6 nM
CN[C@H](C#Cc1c(F)ccc2c1/C(=C/c1[nH]ccc1OC)C(=O)N2)CO.Cl [RO0283049-001],potency estimated from few doses,[1]; CATDS: 2.8240152121160999E-2,574 nM
same,potency estimated from few doses,[2]; CATDS: 7.2716114591836398E-2,79.8 nM
same,potency estimated from few doses,[3]; CATDS: 0.200980885548627,17.8 nM
same,potency estimated from few doses,[4]; CATDS: 2.0504154829503698E-2,1690 nM
same,potency estimated from few doses,[5]; CATDS: 2.5963864867474401E-2,730 nM
same,potency estimated from few doses,[13]; CATDS: 0.132856529197414,31.3 nM
same,potency estimated from few doses,[8]; CATDS: 2.5381960568832601E-2,781 nM
same,potency estimated from few doses,[14]; CATDS: 5.21732936396841E-2,145 nM
same,potency estimated from few doses,[12]; CATDS: 5.3689374792110299E-2,137 nM
same,potency estimated from few doses,[15],783 nM
same,potency estimated from few doses,[9]; CATDS: 2.9648763968158898E-2,504 nM
same,potency estimated from few doses,[16]; CATDS: 5.6502774837069003E-2,125 nM
same,potency estimated from few doses,[17],685 nM
same,potency estimated from few doses,[6]; CATDS: 2.6998984012354399E-2,651 nM
same,potency estimated from few doses,[18],389 nM
Cn1cc(C2=C(c3ccc(OC[C@@H](O)CO)cc3)C(=O)NC2=O)c2ccccc21 [RO3208546-000],potency estimated from few doses,[1]; CATDS: 3.6946772477140302E-2,1320 nM
same,potency estimated from few doses,[19],1510 nM
same,potency estimated from few doses,[8]; CATDS: 4.3278259075416499E-2,885 nM
same,potency estimated from few doses,[14]; CATDS: 5.7986352312034098E-2,489 nM
same,potency estimated from few doses,[12]; CATDS: 4.5953894166210499E-2,774 nM
same,potency estimated from few doses,[6]; CATDS: 3.3781584093652402E-2,1720 nM
NS(=O)(=O)c1ccc(N/C=C2\C(=O)Nc3ccc4ncsc4c32)cc1 [GW297361X],potency estimated from few doses,[1]; CATDS: 4.1332868698359997E-2,785 nM
same,potency estimated from few doses,[2]; CATDS: 4.6280622165998701E-2,615 nM
same,potency estimated from few doses,[3]; CATDS: 5.4362762723509199E-2,448 nM
same,potency estimated from few doses,[10]; CATDS: 3.6697746350308501E-2,1050 nM
same,potency estimated from few doses,[4]; CATDS: 3.0344109186555501E-2,1830 nM
same,potency estimated from few doses,[5]; CATDS: 3.6316988085140701E-2,1070 nM
same,potency estimated from few doses,[13]; CATDS: 4.1021562023835299E-2,799 nM
same,potency estimated from few doses,[9]; CATDS: 0.13217199419509801,106 nM
same,potency estimated from few doses,[16]; CATDS: 0.30685592880619,33.6 nM
same,potency estimated from few doses,[20],2200 nM
same,potency estimated from few doses,[6]; CATDS: 3.8953206873676101E-2,902 nM

# Reference: PMC11062922 (Nature Chemical Biology, 2023)
